Screens (PubChem)
Rows were chosen to be rich in hits. Some 0.3% of all compounds tested hit in one or more screens of this group.
NPYLR7 agonist: mosquito NPYLR7 agonism; activation, % at 10 µM; HEK293T NPYLR7/Galpha15, GCaMP6s calcium fluorescence; hit rate 0.15% among 270,000; in the data active = activation above about 40%;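 also: 0% = vehicle and 100% = reference agonist at the receptor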
hcGAS lum: human cGAS inhibition. recombinant h-cGAS, ATP depletion, Kinase-Glo luminescence. inhibition, % at 12.5 µM. hit rate 0.081% among 290,000;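 also: 0% = vehicle reaction and 100% = reaction without DNA for no activity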
mcGAS inh: inhibitors of mouse cGAS; Q8C6L5; recombinant cGAS, Kinase-Glo ATP depletion luminescence; inhibition, % at 12.5 µM; hit rate 0.15% among 160,000; AID 1259399;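 also: 0% = negative control wells and 100% = reference inhibitor with no enzyme activity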
Target sequence (Q8C6L5 whole entry, looked up): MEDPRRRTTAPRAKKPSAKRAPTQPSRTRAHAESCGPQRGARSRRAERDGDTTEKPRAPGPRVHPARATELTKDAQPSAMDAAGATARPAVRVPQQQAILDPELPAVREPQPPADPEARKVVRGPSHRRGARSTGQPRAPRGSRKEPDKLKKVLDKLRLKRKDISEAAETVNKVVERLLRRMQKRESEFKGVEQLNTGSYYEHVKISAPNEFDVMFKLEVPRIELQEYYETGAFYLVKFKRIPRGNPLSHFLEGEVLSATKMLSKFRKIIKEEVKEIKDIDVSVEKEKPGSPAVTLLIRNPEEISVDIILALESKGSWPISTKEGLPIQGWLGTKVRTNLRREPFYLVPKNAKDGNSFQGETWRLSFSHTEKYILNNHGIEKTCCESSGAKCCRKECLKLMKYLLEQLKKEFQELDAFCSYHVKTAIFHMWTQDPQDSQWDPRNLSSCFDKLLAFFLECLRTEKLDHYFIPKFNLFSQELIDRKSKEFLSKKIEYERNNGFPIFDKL
* marks the source's active call; other numbers are inactive results; ! = not active in a repeat. Rule as the data show it, unless noted: active = inhibition above about 40%; inactive = the rest.

Screening O=C(NC1CC1)C1COC2(CCN(C(=O)c3ccc(F)cc3F)CC2)N1C(=O)c1ccccc1 (centres undefined) returned NPYLR7 agonist 1, hcGAS lum -7 and mcGAS inh -7.
For c1coc(-c2ncc(C3NCCc4[nH]cnc43)cn2)c1 (centres undefined) the results were NPYLR7 agonist 14 and hcGAS lum -7.
For COc1ccc2nc(C=Cc3cc(Br)c(O)c(OC)c3)sc2c1 the results were NPYLR7 agonist 81* and hcGAS lum -6.
`CC1C(=O)c2cccc3c(=O)n(-c4ccccc4)c(O)c(c23)C1=O` (centres undefined) gave NPYLR7 agonist 83* and hcGAS lum 4.
`CCOc1ccc(NC(C)=O)cc1` gave NPYLR7 agonist 71*! and hcGAS lum -4.
`C=c1[nH]n(-c2ccccc2)c(=O)c1=CC=C1N(C)c2ccccc2C1(C)C` gave NPYLR7 agonist 19 and hcGAS lum -9.
`CC(C)NCC(O)c1cc(O)cc(O)c1` (centres undefined) gave NPYLR7 agonist 32, hcGAS lum -6 and mcGAS inh -5.
O=C(CCl)N1CCCc2cc([N+](=O)[O-])ccc21 was read as NPYLR7 agonist 2, hcGAS lum 1 and mcGAS inh 96*.
Screening Cc1cnccc1N1CCN(C(=O)C2CC3(CCNCC3)CN2)CC1 (centres undefined) returned NPYLR7 agonist 2, hcGAS lum -8 and mcGAS inh -18.
CC(C)c1nc(NC(=O)CS(=O)(=O)C2CCCC2)n(C)n1 was read as NPYLR7 agonist 3 and hcGAS lum -10.
Screening O=C(NN=Cc1ccccc1C(F)(F)F)c1ccco1 returned NPYLR7 agonist -2, hcGAS lum -2 and mcGAS inh -1.
Screening Cc1cc(O)c(CN2CCN(CCO)CC2)c2c1C(=O)/C(=C/c1ccc(F)cc1)O2 returned NPYLR7 agonist 15, hcGAS lum -7 and mcGAS inh -7.
`CCOC(=O)N1CCN(c2ccc(/C=C(\C#N)c3nc4ccccc4n3C)o2)CC1` gave NPYLR7 agonist 342* and hcGAS lum -21.
For COc1ccc(/C=C2\SC(=S)N(C(C)C(=O)O)C2=O)cc1OC (centres undefined) the results were NPYLR7 agonist -3, hcGAS lum -1 and mcGAS inh -7.
`O=C(CN1C(=O)SC(=Cc2ccc(N3CCCCCC3)o2)C1=O)N1CCCCCC1` gave NPYLR7 agonist 45* and hcGAS lum -3.
N#CC1C(=N)SC(=N)C(C#N)C1c1cccc(Cl)c1 (centres undefined) was read as NPYLR7 agonist 2, hcGAS lum -2 and mcGAS inh 12.
For NC(=O)c1cnc2n1CCN(C(=O)COc1ccccc1)C2 the results were NPYLR7 agonist 3, hcGAS lum -3 and mcGAS inh -18.
For O=C(O)c1cccnc1S(=O)(=O)C(F)(F)F the results were NPYLR7 agonist 10 and hcGAS lum -8.
For CC(C)(C)c1ccc(S(=O)(=O)Nc2cc(Sc3ncn[nH]3)c(O)c3ccccc23)cc1 the results were NPYLR7 agonist -7, hcGAS lum -8 and mcGAS inh 14.
NC(=S)NN=C(C(=O)c1ccccn1)c1ccccn1 was read as NPYLR7 agonist -3 and hcGAS lum -7.
Screening O=C(C1CC=CCC1)N1CCc2onc(-c3ccc(C(F)(F)F)cc3)c2C1 (centres undefined) returned NPYLR7 agonist 11, hcGAS lum -7 and mcGAS inh -17.
Cc1cc(C)nc(SCc2cc(=O)c(OC(=O)Cc3ccccc3)co2)n1 was read as NPYLR7 agonist -13, hcGAS lum 3 and mcGAS inh 87*.
For N#Cc1ccc(Cl)c(Cl)c1 the results were NPYLR7 agonist 8 and hcGAS lum -6.
For CCN1CCN(c2c(Cl)cccc2NC(=O)C2CCCO2)CC1 (centres undefined) the results were NPYLR7 agonist 1 and hcGAS lum 5.
Screening N#Cc1cc(I)c(O)c([N+](=O)[O-])c1 returned NPYLR7 agonist -7 and hcGAS lum 67*.
`N=C1/C(=C/c2cccs2)C(=O)N=C2SC(c3ccccc3)=NN12` gave NPYLR7 agonist -1 and hcGAS lum 56*.
Screening Cc1ccc(C(=O)N(C)C2(C)CCS(=O)(=O)C2)cc1C (centres undefined) returned NPYLR7 agonist 11 and hcGAS lum -2.
For CC[C@@]1(O)C(=O)OCc2c1cc1n(c2=O)Cc2cc3c(CN(C)C)c(O)ccc3nc2-1 the results were NPYLR7 agonist 88* and hcGAS lum -3.
Screening O=C(NCCN1CCCC1)C1(c2ccc(F)cc2)CCOCC1 returned NPYLR7 agonist 1 and hcGAS lum -16.
`O=C(Nn1cnc2c(cnn2-c2ccccc2)c1=O)C1(c2ccc(Cl)cc2)CCCC1` gave NPYLR7 agonist 6 and hcGAS lum -10.
For NC(=O)c1c(N=c2oc3ccccc3cc2C(N)=O)sc2c1CCCC2 the results were NPYLR7 agonist 1, hcGAS lum 2 and mcGAS inh 3.
COC(=O)c1ccc(NC(=O)N2CC(=O)N3CCc4cc(OC)c(OC)cc4C3C2)cc1 (centres undefined) was read as NPYLR7 agonist 32, hcGAS lum -11 and mcGAS inh -5.
`Cc1ccc(S(=O)(=O)Nc2cc(Sc3ncn[nH]3)c(O)c3ccccc23)c(C)c1` gave NPYLR7 agonist -6, hcGAS lum -8 and mcGAS inh 40*.
COc1ccc(-c2cccc(-c3ccc(NC(=O)c4c(F)cccc4F)cc3)n2)cc1 was read as NPYLR7 agonist 1, hcGAS lum -2 and mcGAS inh -4.
Screening COc1ccc(OC)c(CCNc2nc3cnc(-c4cc(OC)c(OC)c(OC)c4)cc3n2C)c1 returned NPYLR7 agonist 70*, hcGAS lum -5 and mcGAS inh -7.
For OCc1ccc(-c2nn(Cc3ccccc3)c3ccccc23)o1 the results were NPYLR7 agonist 1, hcGAS lum 3 and mcGAS inh -3.
N#CC1C(=N)Oc2cc(O)ccc2C1c1ccc(Br)cc1 (centres undefined) was read as NPYLR7 agonist 0 and hcGAS lum -2.
Screening Cn1nc(-c2ccc(F)cc2)nc2c(=O)n(C)c(=O)nc1-2 returned NPYLR7 agonist 2, hcGAS lum 26 and mcGAS inh 67*.
Screening Cc1cc(O)c(CN2CCN(CCO)CC2)c2c1C(=O)/C(=C/c1ccccc1)O2 returned NPYLR7 agonist 16, hcGAS lum -5 and mcGAS inh -6.
CC1(C)OC2c3ccccc3OC3(C)CCC1CC23 (centres undefined) was read as NPYLR7 agonist -5 and hcGAS lum -5.
Screening O=C1c2cccc3c(NCC(O)CCl)ccc(c23)C(=O)N1c1ccccc1 (centres undefined) returned NPYLR7 agonist 94*!, hcGAS lum -5 and mcGAS inh -4.
Screening Cc1ccn2c(NC3CCCCC3)c(-c3ccc(F)cc3)nc2c1 returned NPYLR7 agonist -6, hcGAS lum -1 and mcGAS inh -3.
Screening COc1ccc(C(=O)Nc2ccc(Nc3ccc(-n4cccn4)nn3)cc2)cc1 returned NPYLR7 agonist -8, hcGAS lum -2 and mcGAS inh -7.
